Our source for the AC50 and outcome values is PubChem BioAssay (EPA / NIEHS).

Results filed as inconclusive are left out. Calls of active or inactive are those of the source. The calls were made as follows: active = hit-call score of the fitted dose curve at least 0.9, where 1 is the maximum; inconclusive = response in the unintended direction; inactive = score below 0.9.

The target in assay [1] is chimpanzee Androgen Receptor (AR), AR (gene 747460) (UniProt O97775). The assay can be described thus: NVS_NR_cAR: NovaScreen (NVS) Nuclear Receptor Binding Assay for chimpanzee Androgen Receptor (AR) (AID 2283346).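 Also: radioligand displacement from AR measured by scintillation counting in a cell-free assay.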 The gist of the method:
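Cell-free radioligand displacement using receptor protein extracted from Sf9/Sf21 cells; bound radioligand measured by scintillation counting 72 hours after chemical dosing. Loss of signal versus DMSO baseline indicates binding; primary screen single-concentration in duplicate at 25 uM, actives followed in concentration series.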

For assay [2], the target named is Androgen Receptor/SRC-1 Co-activator, AR (gene 367) (UniProt P10275). The assay can be described thus: OT_AR_ARSRC1_0960: Odyssey Thera (OT) 16-hour HEK293T Protein-Complementation Assay for Androgen Receptor/SRC-1 Co-activator (AID 2283353).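 Also: actives raise the signal above DMSO so potency reflects increased AR and SRC-1 complex.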 In outline:
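Readout: 488 nm nuclear-to-cytoplasmic fluorescence ratio from imaging of at least 400 cells per image, 16 h post-dose. Reporter is Venus YFP complementation between AR and SRC-1 fusions, stably expressed in HEK293T; activity scored upward relative to DMSO.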

Assay [3] shares this target. The assay is described as follows: OT_AR_ARSRC1_0480: Odyssey Thera (OT) 8-hour HEK293T Protein-Complementation Assay for Androgen Receptor/SRC-1 Co-activator (AID 2283354).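 Also: hits raise the complementation signal above DMSO so AC50 marks enhancers.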 The gist of the method:
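After 8 h dosing, stably expressing HEK293T cells with split-Venus AR/SRC-1 fusions were imaged (488, 635nm). The 488nm N/C ratio per image gave the endpoint, analysed in the positive direction against DMSO.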

For assay [4], the target named is Estrogen receptor beta (Homo sapiens) (UniProt Q92731). The assay is described as follows: OT_ER_ERbERb_0480: Odyssey Thera (OT) 8-hour HEK293T Protein-Complementation Assay for Estrogen Receptor-beta/-beta Homodimer (AID 2283357).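 Also: active means signal gain over DMSO baseline.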 In outline: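 Fluorescence gain from complemented reporter fragments on ER-beta LBD homodimer in HEK293T was quantified against DMSO controls after 8 h treatment, fixation in 4% formaldehyde and Draq5 staining.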
Estrogen receptor beta (Homo sapiens), sequence (Q92731 whole entry, looked up, the tested form may be a part): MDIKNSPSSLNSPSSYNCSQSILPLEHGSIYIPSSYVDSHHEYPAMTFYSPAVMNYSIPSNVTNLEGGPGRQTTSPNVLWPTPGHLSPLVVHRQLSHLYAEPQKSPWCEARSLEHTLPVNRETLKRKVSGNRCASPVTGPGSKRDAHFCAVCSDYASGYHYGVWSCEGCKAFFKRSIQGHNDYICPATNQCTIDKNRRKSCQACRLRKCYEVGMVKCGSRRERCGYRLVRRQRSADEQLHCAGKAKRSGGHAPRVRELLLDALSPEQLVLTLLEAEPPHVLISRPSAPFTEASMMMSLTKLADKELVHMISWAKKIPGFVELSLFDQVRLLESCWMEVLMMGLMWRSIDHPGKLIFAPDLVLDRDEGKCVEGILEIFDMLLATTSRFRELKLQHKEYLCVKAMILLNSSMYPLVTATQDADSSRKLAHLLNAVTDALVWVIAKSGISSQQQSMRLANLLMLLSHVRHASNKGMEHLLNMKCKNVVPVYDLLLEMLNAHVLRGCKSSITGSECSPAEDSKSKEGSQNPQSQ

For assay [5], the target named is bovine Gamma-Aminobutyric Acid Type A Receptor Agonist (GABAR Agonist), GABRA1 (gene 780973) (UniProt P08219). The assay can be described thus: NVS_LGIC_bGABAR_Agonist: NovaScreen (NVS) Ligand-Gated Ion Channel Assay for bovine Gamma-Aminobutyric Acid Type A Receptor Agonist (GABAR Agonist) (AID 2283338). The gist of the method:
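Radioligand binding to bovine cerebellar membranes in agonist format, read by filter-based scintillation counting after 1 h. Primary screen in duplicate at 25 uM, with actives followed in concentration series. Gain of signal versus DMSO.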

For assay [6], the system named is guinea pig Histamine Receptor (H2), gene 100729734. The assay can be described thus: NVS_GPCR_gH2: NovaScreen (NVS) G Protein-Coupled Receptor Assay for guinea pig Histamine Receptor (H2) (AID 2283342). The gist of the method:
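Guinea pig striatal membrane preparation with specific radioligand; bound counts measured by filtration and scintillation 1 h post-dosing, DMSO as baseline. Chemicals passing a 25 uM duplicate screen were titrated to a 50 uM maximum.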

Assay [7] deals with Estrogen receptor (Homo sapiens) (UniProt P03372). The assay can be described thus: NVS_NR_hER: NovaScreen (NVS) Nuclear Receptor Binding Assay for human Estrogen Receptor (ER) (AID 2283348). In outline:
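Radiodetection of ligand displacement in a lysate-based, cell-free format using MCF7 extracts, read at 18 hours. Duplicate 25 uM primary testing, then concentration series for actives.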

Assay [8] shares this target. The assay is described as follows: OT_ER_ERaERa_0480: Odyssey Thera (OT) 8-hour HEK293T Protein-Complementation Assay for Estrogen Receptor-alpha/-alpha Homodimer (AID 2283351).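 Also: rise in fluorescence from reassembled reporter fragments on ERα LBD homodimer in nucleus or whole cell.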 The gist of the method:
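Read-out: fluorescence intensity rise relative to DMSO, nuclear for agonists, nuclear plus cytoplasmic for antagonists. Construct is the ERα LBD (aa 310-547) homodimer fragment-complementation pair, stably expressed in HEK293T; exposure 8 h.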

Assay [9] has as its target rat Glycine Receptor, Strychnine-sensitive (GlyRStrySens), Glra1 (gene 25674) (UniProt P07727). The assay can be described thus: NVS_LGIC_rGlyRStrySens: NovaScreen (NVS) Ligand-Gated Ion Channel Assay for rat Glycine Receptor, Strychnine-sensitive (GlyRStrySens) (AID 2283341). The gist of the method:
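Radioligand displacement on rat spinal cord membranes, 1 hr, filter scintillation read-out. Single-concentration duplicate screen at 25 uM; chemicals meeting threshold (e.g., 30% inhibition) rerun in concentration-response up to 50 uM. Loss of binding fitted versus DMSO.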

For assay [10], the target named is bovine Estrogen Receptor (ER), ESR1 (gene 407238) (UniProt P49884). The assay can be described thus: NVS_NR_bER: NovaScreen (NVS) Nuclear Receptor Binding Assay for bovine Estrogen Receptor (ER) (AID 2283345).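 Also: actives lower the bound radioligand count which means they displace the ER ligand.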 In outline: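 Cell-free radioligand binding with receptor from bovine uterine membranes, read by scintillation counting 18 h after dosing. Loss of specific binding was scored against DMSO; primary screen at 25 uM in duplicate, actives then run as concentration series.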

The target of assay [11] is Estrogen receptor (Homo sapiens) + Estrogen receptor beta (Homo sapiens) (UniProt P03372+Q92731). The assay can be described thus: OT_ER_ERaERb_1440: Odyssey Thera (OT) 24-hour HEK293T Protein-Complementation Assay for Estrogen Receptor-alpha/-beta Homodimer (AID 2283356).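 Also: heteromer of ER alpha and ER beta binding domains; hits raise reporter fluorescence and both agonists and antagonists give an increase.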 In outline: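 24 h exposure; HEK293T PCA cells with ERα/ERβ LBD fragments; signal rise in nuclear or whole-cell fluorescence over vehicle.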
Estrogen receptor (Homo sapiens) + Estrogen receptor beta (Homo sapiens), sequence (P03372 whole entry, looked up, the tested form may be a part): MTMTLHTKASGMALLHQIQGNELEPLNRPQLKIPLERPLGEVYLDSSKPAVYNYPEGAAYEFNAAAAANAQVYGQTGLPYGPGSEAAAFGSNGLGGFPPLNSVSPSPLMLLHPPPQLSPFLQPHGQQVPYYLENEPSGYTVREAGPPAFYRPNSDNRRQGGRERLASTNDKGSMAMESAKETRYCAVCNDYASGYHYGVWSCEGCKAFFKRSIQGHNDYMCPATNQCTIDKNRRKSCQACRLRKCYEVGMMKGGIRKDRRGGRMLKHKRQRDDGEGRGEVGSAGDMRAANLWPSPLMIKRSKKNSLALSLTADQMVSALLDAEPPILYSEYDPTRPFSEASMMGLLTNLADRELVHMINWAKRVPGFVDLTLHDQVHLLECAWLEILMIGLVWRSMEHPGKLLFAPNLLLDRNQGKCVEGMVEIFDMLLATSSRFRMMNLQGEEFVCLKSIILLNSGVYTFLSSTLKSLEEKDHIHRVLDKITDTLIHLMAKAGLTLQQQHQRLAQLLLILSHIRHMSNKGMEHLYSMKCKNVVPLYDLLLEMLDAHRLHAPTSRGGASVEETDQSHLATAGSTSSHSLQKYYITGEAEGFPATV
Estrogen receptor (Homo sapiens) + Estrogen receptor beta (Homo sapiens), sequence (Q92731 whole entry, looked up, the tested form may be a part): as the sequence (Q92731 whole entry, looked up, the tested form may be a part) above

Assay [12] has as its target Bile acid receptor (Homo sapiens) (UniProt Q96RI1). The assay can be described thus: NVS_NR_hFXR_Antagonist: NovaScreen (NVS) Nuclear Receptor Binding Assay for human Farnesoid X Receptor Antagonism (FXR) (AID 2283350). In outline:
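Antagonist-format time-resolved FRET binding assay with extracted human receptor protein, read 1 hour after compound addition. Compounds first screened at 25 uM in duplicate, then actives tested in concentration series, with loss of signal relative to DMSO.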

Androgen Receptor/SRC-1 Co-activator, AR (gene 367), sequence (P10275 whole entry, looked up, the tested form may be a part): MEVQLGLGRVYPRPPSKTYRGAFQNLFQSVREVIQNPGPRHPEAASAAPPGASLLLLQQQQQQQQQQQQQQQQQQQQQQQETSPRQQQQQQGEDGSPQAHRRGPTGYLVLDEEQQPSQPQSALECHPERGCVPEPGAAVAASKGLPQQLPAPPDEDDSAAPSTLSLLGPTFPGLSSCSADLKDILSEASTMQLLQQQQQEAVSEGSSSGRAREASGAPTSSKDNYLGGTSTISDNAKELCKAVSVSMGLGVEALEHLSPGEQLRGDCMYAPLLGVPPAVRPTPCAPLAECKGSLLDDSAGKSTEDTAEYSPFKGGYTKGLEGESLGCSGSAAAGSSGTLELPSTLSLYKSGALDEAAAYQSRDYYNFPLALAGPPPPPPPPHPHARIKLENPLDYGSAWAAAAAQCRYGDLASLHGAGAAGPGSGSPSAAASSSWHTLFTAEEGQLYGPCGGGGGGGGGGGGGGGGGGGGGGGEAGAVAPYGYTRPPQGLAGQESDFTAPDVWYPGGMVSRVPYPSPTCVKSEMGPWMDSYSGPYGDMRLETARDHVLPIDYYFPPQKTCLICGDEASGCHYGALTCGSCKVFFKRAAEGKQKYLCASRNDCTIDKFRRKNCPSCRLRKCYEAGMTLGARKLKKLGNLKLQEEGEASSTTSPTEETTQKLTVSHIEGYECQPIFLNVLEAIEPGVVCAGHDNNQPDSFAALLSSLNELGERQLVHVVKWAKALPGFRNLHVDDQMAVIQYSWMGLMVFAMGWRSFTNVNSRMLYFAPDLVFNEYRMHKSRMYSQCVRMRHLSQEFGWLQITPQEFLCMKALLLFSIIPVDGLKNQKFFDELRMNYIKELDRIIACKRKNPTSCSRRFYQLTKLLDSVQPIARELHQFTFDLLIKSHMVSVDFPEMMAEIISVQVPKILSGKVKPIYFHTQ
chimpanzee Androgen Receptor (AR), AR (gene 747460), sequence (O97775 whole entry, looked up): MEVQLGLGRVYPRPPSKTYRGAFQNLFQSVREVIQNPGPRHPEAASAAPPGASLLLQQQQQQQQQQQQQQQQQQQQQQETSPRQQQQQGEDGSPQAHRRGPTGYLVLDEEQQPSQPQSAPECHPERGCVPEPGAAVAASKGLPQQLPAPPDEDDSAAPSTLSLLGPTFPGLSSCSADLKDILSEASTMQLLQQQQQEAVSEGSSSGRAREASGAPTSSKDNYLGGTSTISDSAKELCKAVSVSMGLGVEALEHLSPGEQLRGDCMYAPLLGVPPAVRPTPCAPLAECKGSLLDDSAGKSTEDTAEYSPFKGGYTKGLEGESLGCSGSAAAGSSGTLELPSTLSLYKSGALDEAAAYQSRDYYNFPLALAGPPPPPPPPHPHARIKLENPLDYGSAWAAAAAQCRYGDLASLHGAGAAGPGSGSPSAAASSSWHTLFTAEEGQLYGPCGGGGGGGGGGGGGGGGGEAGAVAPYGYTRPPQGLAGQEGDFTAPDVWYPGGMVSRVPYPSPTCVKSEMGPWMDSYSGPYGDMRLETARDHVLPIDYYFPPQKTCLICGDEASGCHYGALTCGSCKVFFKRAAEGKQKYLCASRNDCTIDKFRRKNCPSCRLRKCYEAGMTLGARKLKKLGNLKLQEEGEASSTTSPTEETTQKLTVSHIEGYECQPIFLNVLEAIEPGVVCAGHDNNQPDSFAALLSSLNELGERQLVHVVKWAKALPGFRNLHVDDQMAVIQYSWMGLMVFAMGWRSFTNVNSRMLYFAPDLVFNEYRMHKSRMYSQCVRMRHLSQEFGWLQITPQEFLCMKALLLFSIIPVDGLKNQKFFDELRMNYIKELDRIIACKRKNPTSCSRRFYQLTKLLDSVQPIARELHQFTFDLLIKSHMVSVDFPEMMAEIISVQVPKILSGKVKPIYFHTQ
Estrogen receptor (Homo sapiens), sequence (P03372 whole entry, looked up): as the sequence (P03372 whole entry, looked up, the tested form may be a part) above
Bile acid receptor (Homo sapiens), sequence (Q96RI1 whole entry, looked up): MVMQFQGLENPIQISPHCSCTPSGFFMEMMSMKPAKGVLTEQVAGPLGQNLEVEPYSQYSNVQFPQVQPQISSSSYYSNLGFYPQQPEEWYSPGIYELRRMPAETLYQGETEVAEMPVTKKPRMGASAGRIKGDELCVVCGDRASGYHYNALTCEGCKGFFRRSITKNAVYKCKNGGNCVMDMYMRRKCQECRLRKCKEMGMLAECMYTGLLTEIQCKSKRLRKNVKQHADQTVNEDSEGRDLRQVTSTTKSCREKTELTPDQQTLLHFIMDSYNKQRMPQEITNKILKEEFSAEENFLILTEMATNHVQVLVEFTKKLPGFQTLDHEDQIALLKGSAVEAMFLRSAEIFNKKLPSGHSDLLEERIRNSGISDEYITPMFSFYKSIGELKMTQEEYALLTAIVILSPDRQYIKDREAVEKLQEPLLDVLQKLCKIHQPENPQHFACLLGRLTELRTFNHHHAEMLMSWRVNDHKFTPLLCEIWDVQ
bovine Gamma-Aminobutyric Acid Type A Receptor Agonist (GABAR Agonist), GABRA1 (gene 780973), sequence (P08219 whole entry, looked up): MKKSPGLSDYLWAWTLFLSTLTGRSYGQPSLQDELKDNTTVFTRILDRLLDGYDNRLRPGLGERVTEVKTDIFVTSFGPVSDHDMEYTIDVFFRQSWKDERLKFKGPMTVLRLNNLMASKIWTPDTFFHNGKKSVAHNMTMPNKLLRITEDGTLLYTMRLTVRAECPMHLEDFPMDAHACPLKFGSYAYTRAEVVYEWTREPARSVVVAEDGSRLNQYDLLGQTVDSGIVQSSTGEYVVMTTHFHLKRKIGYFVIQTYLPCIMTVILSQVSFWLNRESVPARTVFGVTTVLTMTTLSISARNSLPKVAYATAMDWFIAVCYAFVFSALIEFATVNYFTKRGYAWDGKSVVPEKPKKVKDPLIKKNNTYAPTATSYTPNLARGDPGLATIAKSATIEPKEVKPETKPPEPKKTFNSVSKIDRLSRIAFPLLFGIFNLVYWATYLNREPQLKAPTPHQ

With `O=C(O)c1cccc(N(Cc2cccnc2)c2ccc(OC(F)F)c(OC(F)F)c2)c1`, the AC50 in assay [1] is 2.81 µM (active); in assay [2], 37.1 µM (active). Also, the compound was called inactive in [3] and in assay [4].
For `O=C(O)CCN(C1(C(=O)NO)CCCC1)S(=O)(=O)c1ccc(Oc2ccc(F)cc2)cc1`, the AC50 in assay [5] is 7.72 µM (active). Also, the call in [4] was inactive.
As for `CCOC(=O)COc1ccc2c(c1)CC(NCC(O)c1cccc(Cl)c1)CC2` (stereo unspecified), the half-maximal activity concentration (AC50) in [6] was 32 µM (active). Also, the compound was called inactive in assay [7] and in assay [8].
In the case of `CC/C(=C\C(=N/O)C(N)=O)C(C)[N+](=O)[O-]` (stereo unspecified), the compound was classed as inactive in assay [9], in assay [10], in assay [8], in assay [11] and in [4].
Take `Cn1cnc([N+](=O)[O-])c1Sc1ncnc2nc[nH]c12`: the result in assay [7], in assay [8], in assay [11] and in assay [4] was inactive.
As to `CC(C)=CCCC(C)CCO` (stereo unspecified), the result in [7], in assay [8], in assay [2], in assay [3], in assay [11] and in assay [4] was inactive.
As for `CC(C)=CCC/C(C)=C/CO`, the outcome in [1] was inactive.
As for `CC(=O)OC[C@H]1O[C@@](COC(C)=O)(O[C@H]2O[C@H](COC(C)=O)[C@@H](OC(C)=O)[C@H](OC(C)=O)[C@H]2OC(C)=O)[C@@H](OC(C)=O)[C@@H]1OC(C)=O`, the compound was classed as inactive in assay [5] and in assay [4].
Turning to `CC(C)CCO`, the call in [8], in assay [11] and in [4] was inactive.
Take `O=C(NS(=O)(=O)/C=C/c1ccccc1)c1ccc(F)cc1Cl`: the compound was called inactive in assay [8] and in assay [11].
As for `Cc1ccc(N)cc1O`, the compound was classed as inactive in assay [8], in [2], in assay [11] and in [4].
As to `CC[C@H](C)C(=O)O[C@H]1C[C@@H](C)C=C2C=C[C@H](C)[C@H](CC[C@@H]3C[C@@H](O)CC(=O)O3)[C@H]21`, the AC50 was 24.9 µM (active) in assay [1] and 31.5 µM (active) in assay [12]. For the same compound, the compound was called inactive in assay [8], in assay [11] and in assay [4].
Regarding `Nc1ccc(Nc2ccccc2)cc1`, the compound was classed as inactive in [6], in assay [10] and in assay [7].
Consider `CC(C)=CCCC(C)=CC=O`, for which the call in [7], in assay [8], in assay [11] and in assay [4] was inactive.
With `O=C(O)c1cccc(Oc2ccccc2)c1`, the call in assay [8] was inactive.
For the compound `CCCCC(CC)COC(=O)CCCCCCCCC(=O)OCC(CC)CCCC` (stereo unspecified), in [8], the AC50 is 0.949 µM (active).
With `CCCCCCc1ccc(O)cc1O`, the outcome in assay [1] was inactive. Moreover, the AC50 in assay [2] is 92.3 µM (active); in assay [3], 77.9 µM (active).
For `O=C(CCCCCCCCc1cccnc1)N1CCC(C=C(c2ccccc2)c2ccccc2)CC1`, the call in assay [6], in assay [3] and in assay [4] was inactive. Also, the AC50 in assay [2] was 27.5 µM (active).
With `COC(=O)c1c(Cl)c(Cl)c(C(=O)OC)c(Cl)c1Cl`, the compound was called inactive in assay [12] and in assay [8]. The AC50 in [11] and in assay [4] was 50 µM (active) each time.

The term AC50 denotes the concentration at which the activity in the assay is half-maximal.
